For assay [1], the target named is Estrogen receptor (Homo sapiens) (UniProt P03372). As to the kind of experiment: qHTS assay to identify small molecule antagonists of the estrogen receptor alpha (ER-alpha) signaling pathway using the BG1 cell line in the presence of 0.1 nM 17-beta-estradiol (AID 1259244). Note: nearly all actives have a fitted effect of over 50% in size. In a few lines: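 Estradiol at 0.1 nM (final) stimulates the endogenous ER-alpha of VM7Luc4E2 cells carrying an ERE-driven luciferase; compounds are co-incubated 22 h at 37C and luciferase output quantified by luminescence.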

Assay [2] is described as follows: qHTS assay to identify small molecule HDAC inhibitors (AID 1259364). Note: potency is the fitted concentration of half-maximal effect.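 Note: wild-type HCT-116 cells with endogenous class I/II HDAC activity; nearly all actives have a fitted effect of over 45% in size.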 In a few lines: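 Read-out: luminescence of HDAC-Glo I/II reagent, 30 min RT, reflecting class I/II deacetylase activity in whole HCT-116 cells pre-exposed 2 h to DMSO-dissolved compounds.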
A general note: Quantitative high-throughput screening tests each substance at several concentrations.

Assay [3] is described as follows: qHTS assay to identify small molecule HDAC inhibitors - cell viability counter screen (AID 1259365). Note: series mostly up to about 92 µM; nearly all actives have a fitted effect of over 50% in size. An outline of the steps:
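Following a 2hr exposure of overnight-plated wild-type HCT-116 cells to DMSO-delivered compounds, CellTiter-Glo was added and luminescence recorded after 30min at room temperature.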

Assay [4] in a line: qHTS assay to identify small molecule agonists of the sonic hedgehog signaling (Shh) pathway - cell viability counter screen (AID 1259366). Note: nearly all actives have a fitted effect of over 50% in size. An outline of the steps: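 After a 4hr attachment at 37C, NIH/3T3 cells bearing an integrated Gli1-driven luciferase reporter were dosed with compounds. Treatment lasted 24hr, with the final hour including CellTiter-Fluor for a fluorescence viability measurement.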

Assay [5] is described as follows: qHTS assay to identify small molecule antagonists of the sonic hedgehog signaling (Shh) pathway - cell viability counter screen (AID 1259367). Note: nearly all actives have a fitted effect of over 55% in size. In a few lines: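 NIH/3T3-derived Gli1-Luc reporter cells, 2,000/well, plated 4 hr before compound addition, then stimulated with conditioned medium for 24 hr at 37C. Viability measured in the same wells by CellTiter-Fluor fluorescence, reagent added at 23 hr for 1 hr.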

The nature of assay [6]: qHTS assay to identify small molecule agonists of the sonic hedgehog signaling (Shh) pathway (AID 1259368; calls by dose curve;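 note: NIH/3T3-derived 3T3Gli1-Luc cells carrying a stable Gli1-driven firefly luciferase reporter; series mostly up to about 92 µM; nearly all actives have a fitted effect of over 15% in size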). In a few lines: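 A Gli1 transcriptional response element controlled firefly luciferase in 3T3Gli1-Luc cells. Compounds and a positive control were added 4 hr after plating, and cells were incubated a further 24 hr at 37 C before luminescence detection.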
Assay [7] can be described thus: qHTS assay to identify small molecule antagonists of the sonic hedgehog signaling (Shh) pathway (AID 1259369; calls by dose curve; note: nearly all actives have a fitted effect of over 45% in size; note: potency is the fitted concentration of half-maximal effect). In a few lines:
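For antagonist detection, the reporter line received test compounds together with conditioned medium, incubated 24hr at 37 C, 5% CO2, then luminescence was recorded following 30min room-temperature luciferase reagent incubation.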

The target in assay [8] is Estrogen receptor beta (Homo sapiens) (UniProt Q92731). As to the kind of experiment: qHTS assay to identify small molecule agonists of the estrogen receptor beta (ER-beta) signaling pathway (AID 1259377; active = well fitted activation curve with a large enough effect in the signal ratio in the repeat runs, not every such curve was filed as active; the % refers to the signal ratio). In a few lines:
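In HEK293T cells bearing a UAS-beta-lactamase reporter under ER-beta control, DMSO-delivered compounds were incubated for 16 hr at 37C. Activity was detected as fluorescence 2 hours after LiveBLAzer B/G FRET substrate addition.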

Assay [9] in a line: qHTS assay to identify small molecule agonists of the androgen receptor (AR) signaling pathway in the presence of an antagonist - cell viability counter screen (AID 1259379).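 Note: MDA-kb2 human breast cancer cells carrying an MMTV luciferase reporter; series mostly up to about 92 µM; nearly all actives have a fitted effect of over 25% in size.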 An outline of the steps:
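Seed MDA-kb2 at 3,000 cells/well; incubate 5 hr, 37C, 0% CO2. Add nilutamide to 3.0uM final, then pin compounds at 15 concentrations. Incubate 16 hr. Add CellTiter-Fluor at 15 hr, read fluorescence after 1 hr.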

A short description of assay [10]: qHTS assay to identify small molecule agonists of the estrogen receptor beta (ER-beta) signaling pathway - cell viability counter screen (AID 1259380). Note: nearly all actives have a fitted effect of over 30% in size. Note: potency is the fitted concentration of half-maximal effect. An outline of the steps:
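CellTiter-Glo read, 30 min RT, same wells as bla assay; cells ER-beta-UAS-bla HEK293T; 16 hr compound, 37C; medium 2% charcoal-stripped FBS.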

The nature of assay [11]: qHTS assay to identify small molecule antagonists of the estrogen receptor beta (ER-beta) signaling pathway - cell viability counter screen (AID 1259382).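 Note: HEK293T cells carrying ER-beta-UAS-bla reporter stimulated with estradiol; series mostly up to about 92 µM; nearly all actives have a fitted effect of over 55% in size.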 An outline of the steps: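 In this multiplexed counter screen, cells were seeded at 2,000 per well in medium with 2% charcoal-stripped FBS and incubated 6 hr before compound and 1nM final E2 were added. Sixteen hours later, ATP-based luminescence reported viability.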

For assay [12], the target named is Estrogen receptor (Homo sapiens) (UniProt P03372). As to the kind of experiment: qHTS assay to identify small molecule agonists of the estrogen receptor alpha (ER-alpha) signaling pathway in the presence of an antagonist (AID 1259383; calls by dose curve; note: top concentration of the series differs between compounds; nearly all actives have a fitted effect of over 15% in size). In a few lines:
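Stably transfected VM7Luc4E2 reporter cells, kept 5 days in charcoal-stripped serum, received ICI-182,780 at 10.0nM final before compound addition. Following 22hr incubation at 37C and 5% CO2, luciferase signal was read by luminescence.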

The target in assay [13] is Thyrotropin receptor (Homo sapiens) (UniProt P16473). The assay is described as follows: qHTS assay to identify small molecule antagonists of the thyroid stimulating hormone receptor (TSHR) signaling pathway (AID 1259385; calls by dose curve; note: nearly all actives have a fitted effect of over 20% in size). An outline of the steps: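 TSHR-HEK293 cells (800/well) plated 18 h, then compounds with Ro20-1724 and TSH at 1.5 ng/mL final, 30 min at room temperature. cAMP quantified by HTRF (cAMP-d2/anti-cAMP-cryptate, 1 h); 15 concentrations in triplicate.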

The nature of assay [14]: qHTS assay to identify small molecule agonists of the estrogen receptor alpha (ER-alpha) signaling pathway in the presence of an antagonist - cell viability counter screen (AID 1259386).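 Note: series mostly up to about 92 µM; cells exposed to compounds for 22 h at 37 °C before the viability read; nearly all actives have a fitted effect of over 30% in size.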 In a few lines: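 Viability counter screen using VM7Luc4E2 (full-length ER-alpha, four ERE-luciferase). The cells were treated with compounds alongside ICI-182,780 10.0nM for 22hr, and live-cell protease fluorescence was quantified with CellTiter-Fluor.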

Assay [15] has as its target Progesterone receptor (Homo sapiens) (UniProt P06401). The assay is described as follows: qHTS assay to identify small molecule agonists of the progesterone receptor (PR) signaling pathway (AID 1346784; calls by dose curve; note: nearly all actives have a fitted effect of over 30% in size). An outline of the steps: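 Using charcoal-stripped serum (2%) to limit endogenous steroids, PR-UAS-bla HEK 293T cells received compounds for 16 hr at 37C after 6 hr plating; beta-lactamase FRET fluorescence was recorded following 2 hr substrate loading at room temperature.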

Assay [16] shares this target. The assay is described as follows: qHTS assay to identify small molecule antagonists of the progesterone receptor (PR) signaling pathway (AID 1346795; active = well fitted inhibition curve with a large enough effect in the signal ratio in the repeat runs, not every such curve was filed as active; the % refers to the signal ratio; note: potency is the fitted concentration of half-maximal effect). An outline of the steps: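 Inhibition of R5020-induced (1 nM final) beta-lactamase reporter signal in PR-UAS-bla HEK293T cells was scored by FRET fluorescence after overnight (16 hr) compound treatment.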
Assay [17] can be described thus: qHTS assay to identify small molecule antagonists of the progesterone receptor (PR) signaling pathway - cell viability counter screen (AID 1346798). Note: series mostly up to about 92 µM; nearly all actives have a fitted effect of over 50% in size. An outline of the steps:
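ATP content as viability readout: CellTiter-Glo luminescence, 30 min room temperature, in PR-UAS-bla HEK293T cells after 16 hr compound/R5020 treatment at 37C and 5% CO2.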

Assay [18] can be described thus: qHTS assay to identify small molecule agonists or antagonists of the thyroid stimulating hormone receptor (TSHR) signaling pathway - wild type cell line counter screen (AID 1259384; calls by dose curve). In a few lines:
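Wild-type Hek293 cells, 800/well, 18 h at 37C, then compound with Ro20-1724 for 30 min RT. cAMP by HTRF (cAMP-d2/anti-cAMP cryptate), 1 h RT, fluorescence read. 15 concentrations, triplicates.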

The target in assay [19] is Androgen receptor (Homo sapiens) (UniProt P10275). As to the kind of experiment: qHTS assay to identify small molecule agonists of the androgen receptor (AR) signaling pathway in the presence of an antagonist (AID 1259381; calls by dose curve; note: nearly all actives have a fitted effect of over 15% in size). An outline of the steps:
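Test compounds at 15 concentrations were incubated for 16hr with MDA-kb2 reporter cells in presence of 3.0uM nilutamide (final). Signal: ONE-Glo luciferase luminescence.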

Where “and” joins values, the source holds several entries; their conditions need not be identical. Equal entries are not always repeated. Results filed as inconclusive are left out. Calls of active or inactive are those of the source. Unless noted, calls come from the whole dose curve; as a rule, active = well fitted curve in the direction sought with a large enough effect in the repeat runs; inconclusive = weak or mixed curves; inactive = no such curve, though single readings can be large; an effect the other way counts as inactive or inconclusive.

Sequence of Androgen receptor (Homo sapiens) (P10275 whole entry, looked up): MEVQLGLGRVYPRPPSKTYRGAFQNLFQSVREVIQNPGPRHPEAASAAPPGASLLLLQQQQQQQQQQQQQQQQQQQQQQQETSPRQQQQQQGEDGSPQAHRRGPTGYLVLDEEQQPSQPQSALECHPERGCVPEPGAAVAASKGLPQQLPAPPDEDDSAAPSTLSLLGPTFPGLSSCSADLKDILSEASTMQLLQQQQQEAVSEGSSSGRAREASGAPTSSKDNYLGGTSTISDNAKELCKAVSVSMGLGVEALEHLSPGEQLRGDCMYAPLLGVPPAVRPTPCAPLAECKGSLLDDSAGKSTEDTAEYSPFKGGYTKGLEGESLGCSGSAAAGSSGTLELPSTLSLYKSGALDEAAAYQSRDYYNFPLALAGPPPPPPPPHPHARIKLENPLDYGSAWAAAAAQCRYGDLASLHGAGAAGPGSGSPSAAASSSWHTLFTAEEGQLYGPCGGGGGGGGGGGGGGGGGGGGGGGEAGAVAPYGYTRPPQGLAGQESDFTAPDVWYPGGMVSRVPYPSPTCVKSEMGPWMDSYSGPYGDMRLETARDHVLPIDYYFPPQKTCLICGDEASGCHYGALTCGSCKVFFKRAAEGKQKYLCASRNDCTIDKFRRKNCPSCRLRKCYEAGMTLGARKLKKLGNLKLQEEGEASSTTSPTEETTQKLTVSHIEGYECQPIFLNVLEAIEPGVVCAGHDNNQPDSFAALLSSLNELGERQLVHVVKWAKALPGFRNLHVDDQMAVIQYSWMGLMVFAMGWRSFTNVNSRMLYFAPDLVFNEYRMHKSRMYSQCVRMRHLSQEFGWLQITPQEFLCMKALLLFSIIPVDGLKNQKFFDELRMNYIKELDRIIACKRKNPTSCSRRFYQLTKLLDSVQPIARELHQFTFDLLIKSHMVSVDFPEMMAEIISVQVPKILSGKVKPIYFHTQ
Sequence of Progesterone receptor (Homo sapiens) (P06401 whole entry, looked up): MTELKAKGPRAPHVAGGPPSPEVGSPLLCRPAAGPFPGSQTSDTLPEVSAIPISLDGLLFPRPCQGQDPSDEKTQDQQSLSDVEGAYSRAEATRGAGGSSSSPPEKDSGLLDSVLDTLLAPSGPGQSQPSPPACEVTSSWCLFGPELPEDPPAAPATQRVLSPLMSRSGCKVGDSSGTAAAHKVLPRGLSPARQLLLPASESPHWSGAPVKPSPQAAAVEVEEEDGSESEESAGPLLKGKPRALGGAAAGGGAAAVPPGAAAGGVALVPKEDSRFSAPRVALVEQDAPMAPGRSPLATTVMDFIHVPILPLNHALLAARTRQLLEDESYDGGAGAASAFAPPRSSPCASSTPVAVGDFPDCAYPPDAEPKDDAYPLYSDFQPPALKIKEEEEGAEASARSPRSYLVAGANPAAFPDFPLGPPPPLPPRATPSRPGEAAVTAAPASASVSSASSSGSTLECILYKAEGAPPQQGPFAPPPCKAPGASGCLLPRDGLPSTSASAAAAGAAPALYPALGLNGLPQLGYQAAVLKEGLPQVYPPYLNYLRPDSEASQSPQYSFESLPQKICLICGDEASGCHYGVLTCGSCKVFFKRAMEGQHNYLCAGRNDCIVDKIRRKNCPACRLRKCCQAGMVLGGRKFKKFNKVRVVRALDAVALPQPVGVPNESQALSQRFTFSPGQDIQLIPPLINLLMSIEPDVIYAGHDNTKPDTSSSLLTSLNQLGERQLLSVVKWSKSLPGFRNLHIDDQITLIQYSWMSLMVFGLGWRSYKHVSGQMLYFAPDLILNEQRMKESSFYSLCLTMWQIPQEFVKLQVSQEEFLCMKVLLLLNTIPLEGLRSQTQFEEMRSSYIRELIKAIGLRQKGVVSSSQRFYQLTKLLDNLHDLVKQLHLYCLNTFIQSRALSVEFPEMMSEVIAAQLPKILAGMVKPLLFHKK
Sequence of Estrogen receptor (Homo sapiens) (P03372 whole entry, looked up): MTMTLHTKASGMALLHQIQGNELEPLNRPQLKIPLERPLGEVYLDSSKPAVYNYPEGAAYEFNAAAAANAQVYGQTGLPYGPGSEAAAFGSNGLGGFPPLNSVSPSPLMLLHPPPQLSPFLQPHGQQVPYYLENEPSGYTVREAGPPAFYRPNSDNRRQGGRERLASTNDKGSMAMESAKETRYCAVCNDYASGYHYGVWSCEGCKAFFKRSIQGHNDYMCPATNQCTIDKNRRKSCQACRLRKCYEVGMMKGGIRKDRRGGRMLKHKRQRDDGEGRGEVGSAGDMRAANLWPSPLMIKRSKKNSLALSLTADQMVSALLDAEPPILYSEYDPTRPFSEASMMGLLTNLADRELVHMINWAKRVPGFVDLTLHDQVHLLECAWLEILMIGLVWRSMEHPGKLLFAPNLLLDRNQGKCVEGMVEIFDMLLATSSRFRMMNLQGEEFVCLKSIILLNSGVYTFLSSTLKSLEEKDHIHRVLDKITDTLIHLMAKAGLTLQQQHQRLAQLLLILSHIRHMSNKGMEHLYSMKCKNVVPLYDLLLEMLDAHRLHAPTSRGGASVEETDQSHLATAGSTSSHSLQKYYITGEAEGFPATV
Sequence of Estrogen receptor beta (Homo sapiens) (Q92731 whole entry, looked up): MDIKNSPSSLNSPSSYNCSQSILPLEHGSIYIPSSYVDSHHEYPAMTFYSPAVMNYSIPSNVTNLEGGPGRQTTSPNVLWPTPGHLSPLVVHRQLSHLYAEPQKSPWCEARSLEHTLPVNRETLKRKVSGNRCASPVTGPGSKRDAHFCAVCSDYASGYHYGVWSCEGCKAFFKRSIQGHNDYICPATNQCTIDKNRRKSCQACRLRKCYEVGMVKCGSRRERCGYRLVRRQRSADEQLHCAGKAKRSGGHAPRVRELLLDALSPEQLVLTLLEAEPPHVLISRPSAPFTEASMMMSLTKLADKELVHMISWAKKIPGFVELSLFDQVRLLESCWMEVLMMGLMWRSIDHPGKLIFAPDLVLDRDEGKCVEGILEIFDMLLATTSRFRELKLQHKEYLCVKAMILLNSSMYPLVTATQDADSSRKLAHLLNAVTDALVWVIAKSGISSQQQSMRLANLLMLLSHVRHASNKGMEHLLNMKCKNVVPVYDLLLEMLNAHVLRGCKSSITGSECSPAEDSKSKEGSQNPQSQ
Sequence of Thyrotropin receptor (Homo sapiens) (P16473 whole entry, looked up): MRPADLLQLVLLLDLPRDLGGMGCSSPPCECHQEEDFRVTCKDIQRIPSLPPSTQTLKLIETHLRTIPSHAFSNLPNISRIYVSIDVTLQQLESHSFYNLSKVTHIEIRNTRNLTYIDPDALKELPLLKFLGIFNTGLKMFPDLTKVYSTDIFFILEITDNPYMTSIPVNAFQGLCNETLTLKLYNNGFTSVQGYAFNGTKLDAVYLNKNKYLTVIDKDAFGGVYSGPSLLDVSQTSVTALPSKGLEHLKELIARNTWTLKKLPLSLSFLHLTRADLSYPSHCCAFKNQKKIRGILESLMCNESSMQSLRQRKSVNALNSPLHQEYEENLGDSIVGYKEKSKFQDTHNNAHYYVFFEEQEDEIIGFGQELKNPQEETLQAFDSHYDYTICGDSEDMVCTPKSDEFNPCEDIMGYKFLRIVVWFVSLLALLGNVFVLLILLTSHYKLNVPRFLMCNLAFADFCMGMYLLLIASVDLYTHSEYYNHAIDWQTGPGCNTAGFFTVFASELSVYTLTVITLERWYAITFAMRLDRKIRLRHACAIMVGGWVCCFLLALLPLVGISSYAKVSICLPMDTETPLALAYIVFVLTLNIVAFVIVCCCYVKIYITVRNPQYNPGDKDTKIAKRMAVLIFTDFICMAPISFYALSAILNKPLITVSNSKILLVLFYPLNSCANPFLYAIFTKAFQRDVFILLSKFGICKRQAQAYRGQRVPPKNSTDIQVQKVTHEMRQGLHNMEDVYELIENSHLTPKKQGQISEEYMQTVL

Take `CN(N=O)c1ccccc1`: the Potency result in [1], in [2], in assay [4], in [5], in assay [7] and in [8] was “inactive” throughout. Further, the Potency result in assay [10], in [11], in assay [12], in assay [13], in [16] and in [17] was “inactive” in each case. Further, the outcome in assay [3], in [6], in assay [9], in assay [14] and in assay [15] was inactive.
For the compound `CON(C)C(=O)Nc1ccc(Cl)c(Cl)c1`, the Potency result in assay [1], in assay [4], in assay [5], in assay [7], in [10] and in assay [11] was “inactive” in each case. Moreover, the Potency result in assay [12], in assay [13] and in assay [17] was “inactive” each time. The Potency in assay [2] is 27.4 µM (active) and 19.3 µM (active). For the same compound, the compound was classed as inactive in [3], in [6], in assay [9], in [14] and in [15].
With `CCNc1nc(NC(C)(C)C)nc(SC)n1`, the Potency entry in [1], in [2], in assay [4], in [5], in assay [8] and in assay [10] was “inactive” each time. In addition, the Potency entry in [11], in [12] and in [13] was “inactive” throughout. Moreover, the compound was classed as inactive in assay [3], in assay [6], in assay [9], in assay [14] and in assay [15]. Further, the Potency in assay [7] is 1.7 µM (active) and 6.11 µM (active); in [16] it was 47.9 µM (active).
As to `CN=C=S`, the Potency entry in assay [1], in assay [2], in assay [4], in assay [5], in assay [10] and in assay [11] was “inactive” each time. Moreover, the Potency result in assay [12], in [13], in assay [16] and in assay [17] was “inactive” throughout. Besides, the compound was classed as inactive in assay [3], in assay [6], in assay [9], in [18], in assay [14] and in [15]. Moreover, the Potency in assay [7] was 2.19 µM (active).
For `CCC12COCN1COC2`, the Potency result in assay [1], in assay [2], in [4], in assay [5], in assay [7] and in assay [10] was “inactive” in each case. The Potency entry in [11], in assay [12], in assay [13], in [16] and in assay [17] was “inactive” in each case. For the same compound, the compound was called inactive in [3], in assay [6], in [9], in assay [18], in assay [14] and in assay [15].
Regarding `ClCc1cccnc1`, the Potency result in assay [1], in [2], in assay [4], in assay [5], in assay [7] and in [10] was “inactive” throughout. The Potency entry in assay [11], in [12], in [13], in assay [16] and in [17] was “inactive” in each case. Besides, the compound was called inactive in assay [3], in [6], in assay [9], in [14] and in [15].
For the compound `CCCC1COC(Cn2cncn2)(c2ccc(Cl)cc2Cl)O1` (stereo unspecified), the Potency entry in assay [2], in assay [4], in assay [5], in assay [11], in assay [12] and in assay [13] was “inactive” each time. Further, the compound was called inactive in assay [3], in assay [6], in assay [19], in assay [18], in assay [14] and in [15]. For the same compound, the Potency in assay [7] was 27.8 µM (active); in assay [10], 61.1 µM (active); in assay [16], 17.5 µM (active).
`O=c1ccc(=O)[nH][nH]1`: the Potency entry in assay [2], in assay [4], in assay [5], in assay [7], in assay [10] and in assay [11] was “inactive” each time. Besides, the Potency result in [13], in assay [16] and in [17] was “inactive” throughout. In addition, the compound was called inactive in assay [3], in assay [6], in assay [9], in [19], in assay [18] and in [14]. Further, the compound was classed as inactive in assay [15].
In the case of `CCOP(=S)(OCC)SCCSCC`, the Potency result in [2], in [4], in assay [5], in assay [7], in assay [8] and in assay [10] was “inactive” each time. In addition, the Potency result in [11], in assay [13], in assay [16] and in [17] was “inactive” in each case. The call in assay [3], in assay [6], in [9], in assay [18], in [14] and in assay [15] was inactive.
For `Cc1cc(Cl)ccc1O`, the Potency result in [2], in assay [4], in assay [5], in [8], in assay [10] and in [11] was “inactive” in each case. Moreover, the Potency result in assay [13], in assay [16] and in assay [17] was “inactive” in each case. Besides, the compound was called inactive in assay [3], in [6], in assay [9], in [18], in assay [14] and in [15]. In [7], the Potency was 2.65 µM (active).

The values above are taken from PubChem BioAssay (Tox21).
